PubChem BioAssay (Tox21)
Inconclusive results are not listed. Active and inactive are the calls of the source. Unless noted, calls come from the whole dose curve; as a rule, active = well fitted curve in the direction sought with a large enough effect in the repeat runs; inconclusive = weak or mixed curves; inactive = no such curve, though single readings can be large; an effect the other way counts as inactive or inconclusive.

Legend:
[1] = qHTS assay to identify small molecule agonists of the sonic hedgehog signaling (Shh) pathway - cell viability counter screen (AID 1259366); note: nearly all actives have a fitted effect of over 50% in size
How it was run: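 Stable Gli1-Luc NIH/3T3 clone, 2,000 cells/well. Compound exposure 24hr at 37C. Read-out: CellTiter-Fluor fluorescence.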

[2] = qHTS assay to identify small molecule antagonists of the sonic hedgehog signaling (Shh) pathway - cell viability counter screen (AID 1259367); note: nearly all actives have a fitted effect of over 55% in size
How it was run: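 Viability was read by CellTiter-Fluor fluorescence in the same wells, reagent added 23 hr into compound treatment and incubated 1 hr at 37C. The 3T3 Gli1-Luc reporter cells (2,000/well) received conditioned medium after compound and ran 24 hr.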

[3] = qHTS assay to identify small molecule agonists of the sonic hedgehog signaling (Shh) pathway (AID 1259368; calls by dose curve;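 note: NIH/3T3-derived 3T3Gli1-Luc cells carrying a stable Gli1-driven firefly luciferase reporter; series mostly up to about 92 µM; nearly all actives have a fitted effect of over 15% in size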)
How it was run: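 Following a 24 hr incubation with DMSO-dissolved compounds at 37 C, 5% CO2, Gli1-Luc NIH/3T3-derived cells received luciferase reagent for 30 min at room temperature prior to luminescence measurement.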

[4] = qHTS assay to identify small molecule antagonists of the sonic hedgehog signaling (Shh) pathway (AID 1259369; calls by dose curve; note: nearly all actives have a fitted effect of over 45% in size)
How it was run: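 Read-out is luminescence from a firefly luciferase gene controlled by the Gli1 response element, in 3T3Gli1-Luc cells pre-incubated 4hr then exposed to compounds and conditioned medium for 24hr.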

[5] = target: Estrogen receptor beta (Homo sapiens) (UniProt Q92731); assay: qHTS assay to identify small molecule agonists of the estrogen receptor beta (ER-beta) signaling pathway (AID 1259377; active = well fitted activation curve with a large enough effect in the signal ratio in the repeat runs, not every such curve was filed as active; the % refers to the signal ratio)
How it was run: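 Measured by fluorescence intensity from a B/G FRET beta-lactamase substrate (2 h, room temperature) in ER-beta-UAS-bla HEK293T cells treated with DMSO-dissolved compounds for 16 hr at 37C and 5% CO2.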

[6] = qHTS assay to identify small molecule agonists of the androgen receptor (AR) signaling pathway in the presence of an antagonist - cell viability counter screen (AID 1259379);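 note: MDA-kb2 human breast cancer cells carrying an MMTV luciferase reporter; series mostly up to about 92 µM; nearly all actives have a fitted effect of over 25% in size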
How it was run: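 Each compound was tested at 15 concentrations on MDA-kb2 cells in the presence of 3.0uM nilutamide. Viability was measured by CellTiter-Fluor fluorescence after a 16 hr incubation at 37C in a CO2-free atmosphere.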

[7] = qHTS assay to identify small molecule agonists of the estrogen receptor beta (ER-beta) signaling pathway - cell viability counter screen (AID 1259380); note: nearly all actives have a fitted effect of over 30% in size
How it was run: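 Compounds dissolved in DMSO were pin-transferred onto ER-beta-UAS-bla HEK293T cells that had settled 6 hr, and exposure ran 16 hr at 37C. Following the reporter read, CellTiter-Glo luminescence after 30 min at room temperature indicated cytotoxicity.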

[8] = qHTS assay to identify small molecule antagonists of the estrogen receptor beta (ER-beta) signaling pathway - cell viability counter screen (AID 1259382);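 note: HEK293T cells carrying ER-beta-UAS-bla reporter stimulated with estradiol; series mostly up to about 92 µM; nearly all actives have a fitted effect of over 55% in size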
How it was run: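 CellTiter-Glo ATP luminescence measured after the LiveBLAzer read in the same wells; ER-beta-UAS-bla HEK293T cells, 16 hr compound treatment with 1nM 17-beta-estradiol agonist at 37C, 5% CO2.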

[9] = qHTS assay to identify small molecule agonists of the estrogen receptor alpha (ER-alpha) signaling pathway in the presence of an antagonist - cell viability counter screen (AID 1259386);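 note: series mostly up to about 92 µM; cells exposed to compounds for 22 h at 37 °C before the viability read; nearly all actives have a fitted effect of over 30% in size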
How it was run: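 Using estrogen-depleted VM7Luc4E2 cells, the 15-concentration compound series was applied together with 10.0nM ICI-182,780 and incubated 22hr at 37C/5% CO2. Cell viability was then scored by CellTiter-Fluor.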

[10] = target: Progesterone receptor (Homo sapiens) (UniProt P06401); assay: qHTS assay to identify small molecule agonists of the progesterone receptor (PR) signaling pathway (AID 1346784; calls by dose curve; note: nearly all actives have a fitted effect of over 30% in size)
How it was run: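 The screen uses PR-UAS-bla HEK 293T cells in charcoal-stripped serum (2%). Compounds are applied for 16 hr at 37C after a 6 hr pre-incubation, and reporter activity is detected with a FRET beta-lactamase substrate after 2 hr at room temperature.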

[11] = target: Progesterone receptor (Homo sapiens) (UniProt P06401); assay: qHTS assay to identify small molecule antagonists of the progesterone receptor (PR) signaling pathway (AID 1346795; active = well fitted inhibition curve with a large enough effect in the signal ratio in the repeat runs, not every such curve was filed as active; the % refers to the signal ratio)
How it was run: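 After 6 hr plating at 37C in 2% stripped-serum medium, PR-UAS-bla HEK293T cells got compounds, then 1 nM R5020. Sixteen hours later, LiveBLAzer substrate was applied for 2 hr at room temperature and fluorescence was recorded.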

[12] = qHTS assay to identify small molecule antagonists of the progesterone receptor (PR) signaling pathway - cell viability counter screen (AID 1346798); note: series mostly up to about 92 µM; nearly all actives have a fitted effect of over 50% in size
How it was run: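 Viability was determined by ATP-based luminescence (CellTiter-Glo) in PR-UAS-bla HEK293T cells cultured in 2% charcoal-stripped serum and incubated 16 hr with compounds under R5020 stimulation.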

[13] = qHTS assay to identify small molecule agonists of the progesterone receptor (PR) signaling pathway - cell viability counter screen (AID 1346799; calls by dose curve; note: nearly all actives have a fitted effect of over 45% in size)
How it was run: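 Viability was scored by ATP luminescence (CellTiter-Glo, 30 min, room temperature) in the same wells used for the reporter readout, after 16 hr compound exposure of PR-UAS-bla HEK293T cells.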

[14] = qHTS assay to identify small molecule antagonists of the TGF-beta/Smad signaling pathway - cell viability counter screen (AID 1346824); note: nearly all actives have a fitted effect of over 50% in size
How it was run: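 Cytotoxicity counter-screen run in the same wells as the beta-lactamase Smad reporter read: CellTiter-Glo luminescence after 30 min at room temperature. HEK 293T SBE-bla cells had 5 hr compound exposure at 37 C with TGF-beta1 (0.25 ng/mL stock).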

[15] = qHTS assay to identify small molecule agonists of the TGF-beta/Smad signaling pathway - cell viability counter screen (AID 1346829); note: top concentration of the series differs between compounds; nearly all actives have a fitted effect of over 45% in size
How it was run: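 In parallel with the Smad reporter read, viability of HEK 293T cells stably carrying SBE-bla is quantified by ATP luminescence following 5 hr compound treatment.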

[16] = target: Estrogen receptor beta (Homo sapiens) (UniProt Q92731); assay: qHTS assay to identify small molecule antagonists of the estrogen receptor beta (ER-beta) signaling pathway (AID 1259378; active = well fitted inhibition curve with a large enough effect in the signal ratio in the repeat runs, not every such curve was filed as active; the % refers to the signal ratio)
How it was run: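 Antagonist mode: compounds added to beta-lactamase reporter HEK293T ER-beta-UAS cells stimulated with E2 (1nM final), 16 hr at 37C. LiveBLAzer B/G FRET substrate, 2 hours room temperature, fluorescence read-out.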

[17] = target: Estrogen receptor (Homo sapiens) (UniProt P03372); assay: qHTS assay to identify small molecule agonists of the estrogen receptor alpha (ER-alpha) signaling pathway in the presence of an antagonist (AID 1259383; calls by dose curve; note: top concentration of the series differs between compounds; nearly all actives have a fitted effect of over 15% in size)
How it was run: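 Luminescent ERE-luciferase reporter, VM7Luc4E2 cells (endogenous ER-alpha); 10.0nM ICI-182,780 final; 15-point compound titration; 22hr at 37C; ONE-Glo, 30min RT.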

[18] = qHTS assay to identify small molecule agonists or antagonists of the thyroid stimulating hormone receptor (TSHR) signaling pathway - wild type cell line counter screen (AID 1259384; calls by dose curve)
How it was run: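 Counter screen in untransfected Hek293: compounds (15-point titration, triplicate) plus phosphodiesterase inhibitor Ro20-1724 added after 18 h plating; 30 min RT. Intracellular cAMP via competitive d2/cryptate immunoassay, 1 h incubation.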

[19] = target: Thyrotropin receptor (Homo sapiens) (UniProt P16473); assay: qHTS assay to identify small molecule antagonists of the thyroid stimulating hormone receptor (TSHR) signaling pathway (AID 1259385; calls by dose curve; note: nearly all actives have a fitted effect of over 20% in size)
How it was run: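 Antagonist mode: compound-treated TSHR-expressing HEK293 cells were stimulated with 1.5 ng/mL TSH (final) in presence of Ro20-1724 for 30 min at RT. HTRF cAMP detection after 1 h; each compound tested at 15 concentrations, triplicate.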

Measured: Potency

Sequence of Estrogen receptor (Homo sapiens) (P03372 whole entry, looked up): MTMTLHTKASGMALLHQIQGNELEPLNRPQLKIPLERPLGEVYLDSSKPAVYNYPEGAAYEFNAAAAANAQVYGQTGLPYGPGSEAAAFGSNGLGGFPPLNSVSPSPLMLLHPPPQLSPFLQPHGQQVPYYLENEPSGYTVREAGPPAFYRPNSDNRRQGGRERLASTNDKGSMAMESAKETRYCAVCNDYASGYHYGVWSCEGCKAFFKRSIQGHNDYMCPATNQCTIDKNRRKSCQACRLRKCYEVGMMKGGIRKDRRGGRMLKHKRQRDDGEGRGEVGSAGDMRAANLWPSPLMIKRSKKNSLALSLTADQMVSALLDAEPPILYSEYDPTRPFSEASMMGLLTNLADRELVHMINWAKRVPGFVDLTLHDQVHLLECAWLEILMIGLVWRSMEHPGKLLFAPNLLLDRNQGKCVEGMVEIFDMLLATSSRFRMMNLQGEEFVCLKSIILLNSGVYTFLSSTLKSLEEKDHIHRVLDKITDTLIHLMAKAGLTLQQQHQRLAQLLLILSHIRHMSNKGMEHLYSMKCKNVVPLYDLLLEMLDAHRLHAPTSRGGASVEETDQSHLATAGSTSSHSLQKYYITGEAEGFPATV
Sequence of Thyrotropin receptor (Homo sapiens) (P16473 whole entry, looked up): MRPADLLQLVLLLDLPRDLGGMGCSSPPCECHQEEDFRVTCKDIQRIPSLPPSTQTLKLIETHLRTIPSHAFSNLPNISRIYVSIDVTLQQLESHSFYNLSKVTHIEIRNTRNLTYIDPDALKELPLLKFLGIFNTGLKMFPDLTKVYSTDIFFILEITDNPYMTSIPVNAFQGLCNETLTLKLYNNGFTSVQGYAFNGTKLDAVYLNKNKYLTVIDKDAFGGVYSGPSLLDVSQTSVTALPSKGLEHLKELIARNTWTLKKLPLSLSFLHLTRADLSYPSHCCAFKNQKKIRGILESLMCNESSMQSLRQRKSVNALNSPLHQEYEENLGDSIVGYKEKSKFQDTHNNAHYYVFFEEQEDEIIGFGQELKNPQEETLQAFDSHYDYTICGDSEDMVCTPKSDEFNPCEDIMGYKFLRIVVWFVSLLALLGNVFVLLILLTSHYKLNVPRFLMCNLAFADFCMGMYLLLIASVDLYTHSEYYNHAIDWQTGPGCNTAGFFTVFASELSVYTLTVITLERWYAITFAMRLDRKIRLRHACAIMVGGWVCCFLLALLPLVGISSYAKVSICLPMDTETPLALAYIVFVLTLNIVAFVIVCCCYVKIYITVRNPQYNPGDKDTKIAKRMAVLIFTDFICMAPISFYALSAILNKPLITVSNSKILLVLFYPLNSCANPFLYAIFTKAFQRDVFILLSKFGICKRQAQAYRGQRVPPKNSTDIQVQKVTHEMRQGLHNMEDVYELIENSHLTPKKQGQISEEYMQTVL
Sequence of Estrogen receptor beta (Homo sapiens) (Q92731 whole entry, looked up): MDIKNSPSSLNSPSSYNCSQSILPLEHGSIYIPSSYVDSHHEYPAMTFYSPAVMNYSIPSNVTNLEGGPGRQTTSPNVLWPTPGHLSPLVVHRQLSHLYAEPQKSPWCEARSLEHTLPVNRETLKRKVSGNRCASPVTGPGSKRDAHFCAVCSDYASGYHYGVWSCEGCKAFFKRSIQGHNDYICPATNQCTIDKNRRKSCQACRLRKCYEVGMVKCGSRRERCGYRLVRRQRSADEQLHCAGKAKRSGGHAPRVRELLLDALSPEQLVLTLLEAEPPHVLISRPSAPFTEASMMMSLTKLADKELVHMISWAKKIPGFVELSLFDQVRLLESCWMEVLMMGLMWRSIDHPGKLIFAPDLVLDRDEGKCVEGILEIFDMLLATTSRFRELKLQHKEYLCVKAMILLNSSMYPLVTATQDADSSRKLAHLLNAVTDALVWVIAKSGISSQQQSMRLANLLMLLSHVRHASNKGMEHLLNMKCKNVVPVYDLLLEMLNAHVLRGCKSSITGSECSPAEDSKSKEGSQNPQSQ
Sequence of Progesterone receptor (Homo sapiens) (P06401 whole entry, looked up): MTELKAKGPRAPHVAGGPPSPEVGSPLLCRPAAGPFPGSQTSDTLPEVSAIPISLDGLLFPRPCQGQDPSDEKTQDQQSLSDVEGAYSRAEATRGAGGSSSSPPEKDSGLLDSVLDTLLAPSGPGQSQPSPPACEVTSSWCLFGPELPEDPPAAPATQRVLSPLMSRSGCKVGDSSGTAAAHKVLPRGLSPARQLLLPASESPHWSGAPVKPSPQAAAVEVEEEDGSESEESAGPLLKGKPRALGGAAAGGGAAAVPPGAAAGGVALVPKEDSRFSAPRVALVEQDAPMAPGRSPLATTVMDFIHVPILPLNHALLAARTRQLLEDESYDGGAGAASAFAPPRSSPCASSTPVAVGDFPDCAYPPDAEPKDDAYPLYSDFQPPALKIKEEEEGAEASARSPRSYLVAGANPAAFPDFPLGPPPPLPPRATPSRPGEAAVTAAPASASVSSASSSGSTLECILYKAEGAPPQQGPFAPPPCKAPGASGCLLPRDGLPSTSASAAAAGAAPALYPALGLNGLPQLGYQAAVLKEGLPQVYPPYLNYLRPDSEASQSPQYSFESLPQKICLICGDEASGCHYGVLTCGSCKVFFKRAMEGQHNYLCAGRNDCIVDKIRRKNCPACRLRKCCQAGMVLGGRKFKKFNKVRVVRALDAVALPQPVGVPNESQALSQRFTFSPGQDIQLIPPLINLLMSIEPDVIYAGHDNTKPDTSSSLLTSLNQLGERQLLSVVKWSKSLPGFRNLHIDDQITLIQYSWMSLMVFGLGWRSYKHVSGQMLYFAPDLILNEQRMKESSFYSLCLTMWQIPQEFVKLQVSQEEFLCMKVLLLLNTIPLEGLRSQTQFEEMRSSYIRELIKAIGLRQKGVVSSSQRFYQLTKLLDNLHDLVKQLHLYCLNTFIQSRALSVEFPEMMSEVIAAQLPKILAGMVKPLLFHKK

C=COCCOCCOC=C
not listed: [16] | [17] | [18] | [19]
inactive: all other assays above

CCCCCCCC[Si](OCC)(OCC)OCC
not listed: [17] | [18] | [19]
inactive: all other assays above

Nc1ccc(C(=O)OCC(O)CO)cc1 (stereo not given)
not listed: [13] | [16]
inactive: all other assays above

COC(/C=C(\C)CCC=C(C)C)OC
not listed: [6] | [10] | [13]
inactive: all other assays above

NC(Cc1c[nH]c2ccccc12)C(=O)O (stereo not given)
not listed: [16] | [17]
inactive: all other assays above

C[C@H](CCC(=O)NCC(=O)O)[C@H]1CC[C@H]2[C@@H]3[C@H](O)C[C@@H]4C[C@H](O)CC[C@]4(C)[C@H]3C[C@H](O)[C@]12C
not listed: [7] | [17]
inactive: all other assays above

NS(=O)(=O)c1ccc(Cl)c(S(N)(=O)=O)c1
not listed: [7] | [12]
inactive: all other assays above

CCOc1ccc(NC(=O)OC(C)C)cc1OCC
not listed: [7] | [12] | [13] | [17] | [18] | [19]
inactive: all other assays above

C=C(C)C(=O)OC1CC(C)CC(C)(C)C1 (stereo not given)
not listed: [17] | [19]
inactive: all other assays above
